Laboratory results as given in PubChem BioAssay AID504652 (National Center for Advancing Translational Sciences (NCATS), 2011).
Values joined by “and” are separate entries in the source; they are usually repeats but may differ in a detail not shown here. Equal values may be shown once. Screen size: about 360,000 compounds; about 11,000 (3.1%) were called active. Cut-off read from the data, not from the text of the source: active = activity change below about -30%; inactive = the rest. The list comes from a sample in which actives are over-represented; it also holds similar structures and randomly drawn compounds. Some compounds were tested as several samples or in several runs, with calls that do not always agree.

These compounds were tested against D(1A) dopamine receptor (Homo sapiens) (UniProt P21728) (assay: Antagonist of Human D 1 Dopamine Receptor: qHTS). Settings: HEK293 TREx D1 cells, calcium flux, dopamine EC80; at 10 µM; stronger effect = lower value.
D(1A) dopamine receptor (Homo sapiens), sequence (P21728 whole entry, looked up): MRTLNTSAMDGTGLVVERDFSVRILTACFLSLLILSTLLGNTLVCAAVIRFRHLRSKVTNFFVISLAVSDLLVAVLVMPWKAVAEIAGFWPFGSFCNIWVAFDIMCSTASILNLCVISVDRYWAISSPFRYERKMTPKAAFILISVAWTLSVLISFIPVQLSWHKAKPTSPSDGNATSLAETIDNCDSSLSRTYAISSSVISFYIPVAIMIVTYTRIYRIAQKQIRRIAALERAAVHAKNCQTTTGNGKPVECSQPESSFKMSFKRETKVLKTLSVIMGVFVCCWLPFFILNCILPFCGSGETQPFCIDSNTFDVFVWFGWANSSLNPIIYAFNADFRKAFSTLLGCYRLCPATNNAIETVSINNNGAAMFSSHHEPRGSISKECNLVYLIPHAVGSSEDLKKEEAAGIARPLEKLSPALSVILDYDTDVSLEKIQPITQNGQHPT
Description: Dopamine receptors (DARs) are involved in the etiology and/or therapy of a number of neuropsychiatric and endocrine disorders. For instance, all receptor-based antiparkinsonian drugs work via stimulating the […] DAR subtype whereas all FDA-approved antipsychotic agents are antagonists of this receptor. […] There are three different types of allosteric modulators that we are seeking, two of which will stimulate or augment receptor signaling, allosteric agonists and potentiators, while the third, allosteric antagonists, will attenuate receptor signaling. The present primary screening assay measures compound antagonism after an EC80 addition of dopamine by tracking calcium flux in a […], inducible Hek293 Trex D1 cell line. NIH Chemical Genomics Center [NCGC] NIH Molecular Libraries Probe Centers Network [MLPCN] MLPCN Grant: NS064831-01 Assay Submitter (PI): David Sibley
Freshly passaged cells are plated in 1536 well black, clear bottom plates at a density of 4000 cells/well in 3 ul of complete media containing 1x tetracycline inducer. After an overnight incubation at 30 C in 5% CO2, cells are loaded with 2 ul of the no wash Calcium Assay Kit (ABD Bioquest) and incubated at room temperature for 30 to 90 minutes. Agonist read: A 10 cycle (1 second/cycle) baseline measurement is taken and then the FDSS online 1536 pintool delivers 23 nl of compound library (as well as dopamine controls) to the plate. The plate is measured for kinetically at 1 cycle/sec for 180 seconds. Following the 180 second read, 1 ul of an EC80 (negative modulation assay) is delivered by an onboard pipette head. Measurements are taken kinetically for an additional 180 seconds.
% is set by controls: 0 for no effect and ±100 for the full control effect.

Row | SMILES | activity change, negative = inhibition
1 | O=C(/C=C/c1cn(CC(O)CN2CCc3ccccc32)c2ccccc12)c1ccc(Br)cc1 (stereo not drawn) | -3.99% (inactive)
2 | CCn1cc(C(=O)NCCc2ccccc2)c(=O)c2cc(S(=O)(=O)N3CCCCCC3)ccc21 | -7.94% (inactive)
3 | CCN(CC)S(=O)(=O)c1cc(C(=O)Nc2ccccn2)ccc1C | 5.43% (inactive)
4 | COc1ccc(CC(=O)N2CC(=O)Nc3ccc(Br)cc3C2c2ccc(F)cc2)cc1OC (stereo not drawn) | 1.32% (inactive)
5 | CCOc1ccc(OCc2ccc(C(=O)Nc3cccc(C)n3)o2)cc1 | 1.17% (inactive)
6 | COc1ccc([C@@H]2[C@@H]3C(=O)N(C(C)(C)C)C(=O)[C@@H]3[C@]3(Cc4ccccc4)C(=O)N(c4cccc(Br)c4)C(=O)N23)cc1 | -34.9% (active)
7 | CCOc1ccc(-c2n[nH]c3c2C(c2ccccc2OC)N(c2ccc(Br)cc2)C3=O)cc1 (stereo not drawn) | 9.65% (inactive)
8 | CN1CCN(C(=O)/C(=C\c2ccc3c(c2)OCO3)NC(=O)c2cccs2)CC1 | -1.26% (inactive)
9 | Cc1ccc(NC(=S)NCCc2ccc(Cl)cc2)c(C)c1 | 22.5% (inactive)
10 | CCc1sc(C(=O)N2CCN(CC(=O)Nc3cccc(F)c3)CC2)cc1C | -30.4% (active)
11 | COc1ccc(Cn2c(C(=O)O)c(CNCCc3cccs3)c3ccc(OC)cc32)cc1 | 9.72% (inactive)
12 | COc1ccc(-c2cn3c(C)c(C(=O)Nc4cc(C)cc(C)c4)sc3n2)cc1 | 9.7% (inactive)
13 | COc1cc(OC)c(OC)cc1/C=C/c1nc2cc3ccccc3cc2c(=O)n1-c1ccc(F)c(Cl)c1 | -0.661% (inactive)
14 | COC(=O)c1ccc(COc2cc([N+](=O)[O-])cc3cccnc23)cc1 | -0.242% (inactive)
15 | CCOc1ccc(NC(=O)C(CC(C)C)N2Cc3ccccc3C2=O)cc1 (stereo not drawn) | 6.62% (inactive)
16 | CCOc1ccc(N(CC(=O)NCCc2ccc(OC)cc2)S(C)(=O)=O)cc1 | 6.98% (inactive)
17 | COc1cc(CNCCSc2nnnn2C)ccc1OCc1c(F)cccc1Cl | -17.9% (inactive)
18 | Cc1ccc2nc(CNC(=O)c3ccccc3)[nH]c2c1 | 2.33% (inactive)
19 | NS(=O)(=O)c1ccc2nc(NC(=O)COc3ccccc3)sc2c1 | -38.3% (active)
20 | COc1ccc(-c2nc3ccc(C(=O)NCc4ccc(C)cc4)cc3nc2-c2ccc(OC)cc2)cc1 | -1.2% (inactive)
21 | COc1ccccc1NC(=O)c1oc2ccccc2c1NC(=O)C(C)C | -5.69% (inactive)

Row | SMILES | activity change, negative = inhibition
22 | Cc1nc(N2CCN(c3ccccn3)CC2)c2c(C)c(C(=O)Nc3ccc(F)cc3)sc2n1 | 1.11% (inactive)
23 | COc1ccc(CCNC(=O)CCc2c(C)nc3c(c(C)nn3-c3ccc(C)c(C)c3)c2C)c(OC)c1OC | -6.08% (inactive)
24 | CNC(=O)c1ccc(-c2nc(CN3CCc4ccccc43)c(C)o2)cc1 | 6.56% (inactive)
25 | O=C(CSc1nc2[nH]ncc2c(=O)[nH]1)Nc1ccc(F)cc1 | -21.9% (inactive)
26 | CC(=O)Nc1cc(C(=O)NCc2ccc(F)cc2Cl)ccc1Sc1ccc(Cl)cc1 | 9.87% (inactive)
27 | CCc1nn(CCCC(=O)NC(C)c2ccccc2)c(=O)c2cc3occc3n12 (stereo not drawn) | 5.05% (inactive) and -4.27% (inactive)
28 | CCc1ccccc1N1CC(c2nc3ccccc3n2CCCCOc2ccccc2)CC1=O (stereo not drawn) | -13.7% (inactive)
29 | Cc1ccc(-c2nc(CS(=O)(=O)CC(=O)NCc3ccccc3Cl)c(C)o2)cc1 | 3.92% (inactive)
30 | COc1c(O)ccc2c1CN1CCc3cc4c(cc3C1C2)OCO4 (stereo not drawn) | -67.5% (active)
31 | O=C(NCCCNc1ccc([N+](=O)[O-])cc1Cl)c1ccccc1F | -30.1% (active)
32 | CCOC(=O)CSc1nnc(CNC(=O)c2cccs2)n1-c1ccccc1 | -4.34% (inactive)
33 | O=C(Nc1nc2ccc(S(=O)(=O)N3CCCC3)cc2s1)C1CCCO1 (stereo not drawn) | -41.4% (active)
34 | Cc1ccc(S(=O)(=O)c2nc(NCCCn3ccnc3)sc2Cl)cc1 | 8.73% (inactive)
35 | O=C(c1ccc(Br)o1)N1CCN(CCOc2ccccc2)CC1 | 3.56% (inactive)
36 | N#Cc1nc(COc2ccc(Cl)cc2)oc1N1CCCC1 | -31.6% (active)
37 | CC(=O)c1ccc(NC(=O)c2nc(-c3ccc(C)cc3)n3c2CCCCC3)cc1 | -2.03% (inactive)
38 | Cc1oc2ccc(O)c(CN3CCC(C)CC3)c2c1C(=O)Nc1ccccc1 | 7.02% (inactive)
39 | CCCS(=O)(=O)Nc1cccc(-c2cn3ccsc3n2)c1 | -4.71% (inactive)
40 | O=C(CCc1nc(CN2CCN(S(=O)(=O)c3ccc(Cl)cc3)CC2)no1)N1CCCCC1 | -4.7% (inactive)
41 | COCCNC(=O)c1cc(-c2cccc(Cl)c2)on1 | -5.13% (inactive)
42 | COCCCNC(=S)NC(=O)c1ccc([N+](=O)[O-])cc1 | 5.38% (inactive)

Row | SMILES | activity change, negative = inhibition
43 | Cc1cccc(C(CC(=O)NCC2(c3ccccc3)CCCC2)c2ccccc2)c1O (stereo not drawn) | -31% (active)
44 | Cc1ccc(Cl)cc1NC(=S)N(CCN(C)C)Cc1cccs1 | -0.901% (inactive)
45 | COc1ccc(NC(=O)C2=NNC(=O)CC2)cc1S(=O)(=O)N1CCCCC1 | -34.7% (active)
46 | Cc1ccccc1C(=O)OC1OC(=O)C(Cl)=C1Nc1ccccc1 (stereo not drawn) | -22.8% (inactive)
47 | COc1ccc(N(CC(=O)NCCc2ccc(Cl)cc2)S(=O)(=O)c2c(C)nn(C)c2C)cc1 | -19.7% (inactive)
48 | CN(C)[C@@H]1C(=O)C(C(N)=O)=C(O)[C@@]2(O)C(=O)C3=C(O)c4c(O)ccc(Cl)c4[C@@H](O)[C@H]3C[C@@H]12 | -42.8% (active)
49 | CCc1ccccc1NC(=O)N1CCC2(CC1)Oc1ccccc1C(=O)N2Cc1ccccc1F | -12.2% (inactive)
50 | CCOC(=O)C1CCCN(C(=O)c2ccc3c(c2)sc2nc(-c4ccc(CC)cc4)cn23)C1 (stereo not drawn) | -33% (active)
51 | CC1CCN(c2ccc(C(=O)NCc3ccc4c(c3)OCO4)cc2[N+](=O)[O-])CC1 | -7.43% (inactive)
52 | Cc1cccc2c1-c1sc(C(=O)Nc3ccc(F)cc3F)cc1CO2 | -14.5% (inactive)
53 | COc1ccc(Cn2c(C(=O)O)c(CNCc3cccc(OC)c3)c3ccc(C)cc32)cc1 | 8.54% (inactive)
54 | CCOc1ccc(N(C)S(=O)(=O)c2cc(-c3cnc(C)o3)ccc2OC)cc1 | -5.97% (inactive)
55 | CCc1nccn1S(=O)(=O)c1cc(Br)ccc1Br | -13.3% (inactive)
56 | CCc1cccc(NC(=O)c2cnc(N3CCOCC3)c3ccccc23)c1 | -4.31% (inactive)
57 | CN(Cc1ccccc1)C(=O)c1ccc(COc2ccccc2)cc1 | -60.8% (active)
58 | Cn1c(C(=O)N2CCC(C(=O)N3CCN(c4ccccc4)CC3)CC2)cc2sccc21 | -14.6% (inactive)
59 | O=[N+]([O-])c1cccc(S(=O)(=O)NCc2ccccn2)c1 | 8.53% (inactive)
60 | O=C(c1ccco1)N1CCN(C(=O)C2CC(c3ccc(F)cc3)=NO2)CC1 (stereo not drawn) | -3.06% (inactive)
61 | COc1cc(NS(=O)(=O)c2ccc(NC(=S)NC(=O)c3ccc(Br)cc3)cc2)ncn1 | -8.88% (inactive)
62 | CCOC(=O)c1[nH]c(C)c(CCC(=O)NCc2ccccc2C)c1C | -16.9% (inactive)
63 | Clc1ccc(CSc2nncn3c2cc2occc23)cc1 | -0.2% (inactive)

Row | SMILES | activity change, negative = inhibition
64 | COc1ccc(-c2nn3c(-c4ccc(OC)cc4)nnc3c3ccccc23)cc1 | -13.1% (inactive)
65 | O=C1CSC2(C(=O)N(Cc3ccccc3)c3ccccc32)N1c1cccc(F)c1 (stereo not drawn) | -4.64% (inactive)
66 | COc1ccc(CNc2cc(C)cc(C)c2)cc1OC | -45.1% (active)
67 | CC(C)CC(=O)N=C1SC2CS(=O)(=O)CC2N1CCc1ccccc1 (stereo not drawn) | 4.43% (inactive)
68 | O=C(Nc1ccc2c(c1)OCO2)c1cc(-c2cccc(Cl)c2)on1 | -3.15% (inactive)
69 | CCN(CC)CCNC(=O)c1cc2c(=O)oc3ccc(C)cc3c2s1 | 4.45% (inactive)
70 | COc1ccc(Cl)cc1C(=O)NCc1cn(C)nc1C | -31.1% (active)
71 | O=C(Nc1ccc(C(=O)OCc2cc(=O)n3nc(C4CC4)sc3n2)cc1)c1ccc(F)cc1 | 4.99% (inactive)
72 | CCC(=O)N1CCc2cc(S(=O)(=O)NC(Cc3ccccc3)C(=O)NCc3ccccc3)ccc21 (stereo not drawn) | -62% (active)
73 | NS(=O)(=O)c1ccc(NC(=O)C(=O)Nc2ccc3nc4n(c(=O)c3c2)CCCCC4)cc1 | -3.24% (inactive)
74 | CCCCCn1c(CCNC(=O)c2ccc(F)cc2)nc2ccccc21 | -29.3% (inactive)
75 | COc1cc(NC(=O)C2=CC(c3ccc(C)cc3)=NS(=O)(=O)N2C)cc(OC)c1OC | -12.9% (inactive)
76 | COc1ccc(CNC(=O)c2cc3c(s2)-c2ccccc2OC3)cc1 | -24.1% (inactive)
77 | Cc1ccc(NC(=O)CNCc2ccccn2)cc1S(=O)(=O)N(C)C | -15% (inactive)
78 | CCn1c(C)c(C)c2cc(C(=O)N3CCN(c4cccc(C)c4C)CC3)ccc21 | 25% (inactive) and -43.2% (active)
79 | CCC(=O)N1CCc2cc(Br)cc(S(=O)(=O)NCc3ccc(Cl)cc3)c21 | 4.98% (inactive)
80 | CCn1ccnc1CN(C)C(=O)c1cc(COc2ccc(Cl)cc2OC)on1 | -3.88% (inactive)
81 | COc1cc(C(=O)NCc2ccc3c(c2)cc(C)n3C)cc(OC)c1OC | -1.99% (inactive)
82 | COc1ccc2c(Sc3ccc(C)cc3)c(C(=O)NC(C)c3ccccc3)[nH]c2c1 (stereo not drawn) | -2.66% (inactive)
83 | COc1ccc(N2CCN(CCNC(=O)CCN3C(=O)COc4ccccc43)CC2)cc1 | 2.07% (inactive)
